Laboratory results taken from PubChem BioAssay (NCATS).
Results filed as inconclusive are left out. Calls of active or inactive are those of the source. The call rests on the fitted dose curve; in most records, active means well fitted activation curve with a large enough effect; inconclusive means small, poorly fitted or top-dose-only effect; inactive means flat fitted curve, though single readings scatter.

Assay: Primary redox qHTS assay for identification of artifact compounds. (AID 1845223);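 further: 0% = DMSO and 100% = reference compound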
Details: Amplex Red/HRP redox cycling with DTT, fluorescence; series mostly up to 53.8 µM; redox activity (% of DA3003): at the top concentration
Outline: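 Amplex Red (25 uM) and HRP (250 mU/mL) in HBSS, with compounds for 15 min, then 250 uM DTT for 30 min, room temperature, dark. Fluorescence 525/598 nm read; normalized to DMSO and 10 uM DA3003; Hill fit.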

Structure (SMILES)	redox activity (% of DA3003)
CNC(=O)c1cccc(-c2ccc3c(N4CCOC[C@@H]4C)nc(N4CCOC[C@@H]4C)nc3n2)c1	-4.18% (inactive)
CC(=O)OC1C(=O)C2(C)C(O)CC3OCC3(OC(C)=O)C2C(OC(=O)c2ccccc2)C2(O)CC(OC(=O)C(O)C(NC(=O)c3ccccc3)c3ccccc3)C(C)=C1C2(C)C (stereo unspecified)	8.78% (inactive)
COc1cc(O)cc(C)c1C(=O)OC1C(CO)OC(OC2C(O)C(O)C(O)C(O)C2O)C(O)C1O (stereo unspecified)	-5.3% [at 25.6 µM] (inactive)
CC(Nc1ncnc2nc[nH]c12)c1cc2cccc(Cl)c2c(=O)n1-c1ccccc1 (stereo unspecified)	-2.18% (inactive)
CC(C)(O)C1CCC(C)(C2CCC3(C)C4CCC5C(C)(C(=O)OC6OC(CO)C(O)C(O)C6O)C(O)CC(O)C56CC46CCC23C)O1 (stereo unspecified)	13.4% [at 25.6 µM] (inactive)
CC(C)C(N)C(=O)OCCOCn1cnc2c(=O)[nH]c(N)nc21 (stereo unspecified)	-11.1% (inactive)
